“And” between values parts separate entries of the source, which are not always exact repeats. Identical values can stand only once. Records with an inconclusive call do not appear. More than one record can exist for a structure, and the calls need not agree. The source made the active and inactive calls. Calls follow the shape of the dose curve; as a rule, active = well fitted cell-killing curve with a large enough effect in the repeat runs; inconclusive = weak or mixed curves; inactive = no such curve, though single readings can be large or run the other way.
Assay: qHTS assay to identify small molecule antagonists of the androgen receptor (AR) signaling pathway - cell viability counter screen (AID 743033; also: nearly all actives have a fitted effect of over 45% in size)
Settings: AR-bla HEK293 viability, CellTiter-Glo luminescence, 16 h; series mostly up to 58.5 µM; activity change, negative = cytotoxicity: at the top concentration
From the text: National Center for Advancing Translational Sciences [NCATS]
NIH Chemical Genomics Center [NCGC]
U.S. Environmental Protection Agency [EPA]
National Institutes of Environmental Health Sciences [NIEHS]
National Toxicology Program [NTP]
U.S. Food and Drug Administration [FDA]
Androgen receptor (AR), a nuclear hormone receptor, plays a critical role in AR-dependent prostate cancer and other androgen related diseases. Endocrine disrupting chemicals (EDCs) and their interactions with steroid hormone receptors like AR may cause disruption of normal endocrine function as well as interfere with metabolic homeostasis, reproduction, developmental and behavioral functions. To identify the compounds that inhibit AR signaling, GeneBLAzer AR-UAS-bla-GripTite cell line (Invitrogen, Carlsbad, CA, USA) containing a beta-lactamase reporter gene under control of an Upstream Activator Sequence (UAS) stably integrated into HEK293 cells was used to screen the Tox21 10K compound library. The cytotoxicity of the Tox21 compound library against the AR-bla cell line was tested in parallel by measuring the cell viability using CellTiter-Glo assay in the same wells.
Tox21 Assay Protocol Summary:
AR-bla cells were dispensed at 2,000 cells/5 uL of assay medium per well into black wall/clear-bottom 1536-well plates using a Multidrop Combi (ThermoFisher Scientific, Waltham, MA) dispenser. After the assay plates were incubated at a 37C and 5% CO2 for 4 hr, 23 nL of compounds dissolved in DMSO, positive controls or DMSO only was transferred to the assay plate by a Pintool station (Kalypsys, San Diego, CA), followed by addition of 1 uL of agonist (R1881) in culture medium using a Bioraptr Flying Reagent Dispenser (FRD) workstation (Beckman Coulter, Indianapolis, IN, USA). The plates were incubated at a 37C and 5% CO2 for 16 h. After 1 uL of LiveBLAzerTM B/G FRET substrate was added using a Bioraptr FRD, the plates were incubated at room temperature for 2 h and fluorescence intensity was measured by an Envision plate reader (PerkinElmer, Shelton, CT). For cell viability readout that measures cytotoxicity, 4 ul/well of CellTiter-Glo reagent was added into the assay plates using a Bioraptr FRD. After 30 min incubation at room temperature, the luminescence intensity in the plates was measured using a ViewLux (PerkinElmer) plate reader.
% is scaled to controls: 0 for no effect and ±100 for the full control effect; potency is read from the fitted curve at half-maximal effect.

Compound | activity change, negative = cytotoxicity | Potency
CC1=C(/C=C/C(C)=C/C=C/C(C)=C/C=C/C=C(C)/C=C/C=C(C)/C=C/C2=C(C)CCCC2(C)C)C(C)(C)CCC1 | -27.7% (inactive) | 
CO/N=C(\C(=O)N[C@@H]1C(=O)N2C(C(=O)O)=C(C[N+]3(C)CCCC3)CS[C@H]12)c1csc(N)n1 | 6.8% (inactive) | 
CC(C)OC(=O)Nc1ccc2nc(-c3cscn3)[nH]c2c1 | -11.8% (inactive) | 
O=C(O)[C@@H]1C[C@H](CP(=O)(O)O)CCN1 | 6.09% (inactive) | 
C[S+](C)CCC(N)C(=O)O (stereo not given) | -10.7% (inactive) | 
Cc1cnc(C(=O)O)c[n+]1[O-] |  | inactive
COc1cc(/C=C/C(=O)CC(=O)/C=C/c2ccc(O)c(OC)c2)ccc1O |  | inactive and 43.9 µM (active)
CC[C@H]1OC(=O)C[C@@H](O)[C@H](C)[C@@H](O[C@@H]2O[C@H](C)[C@@H](O[C@H]3C[C@@](C)(O)[C@@H](O)[C@H](C)O3)[C@H](N(C)C)[C@H]2O)[C@@H](CC=O)C[C@@H](C)C(=O)/C=C/C(C)=C/[C@@H]1CO[C@@H]1O[C@H](C)[C@@H](O)[C@@H](OC)[C@H]1OC |  | inactive
CCCCCCCCCCCCCC(=O)OCC(COP(=O)([O-])OCC[N+](C)(C)C)OC(=O)CCCCCCCCCCCCC (stereo not given) | 4.68% (inactive) | 
NC(=O)[C@@H]1C[C@]2(NC(=O)NC2=O)c2cc(F)ccc2O1 | -2.85% (inactive) | 
COC(=O)C(CN)c1c[nH]c2ccc(OC)cc12 (stereo not given) | 7.54% (inactive) | 
N#Cc1nc(Cl)c(Cl)c(Cl)c1Cl |  | 9.77 µM (active)
N=C(N)n1cccn1 | 4.67% (inactive) | 
O=C1OC(O)C(C(Cl)Cl)=C1Cl (stereo not given) |  | 22.5 µM (active)
COc1cccc(-c2ccc(/C=C\CN3CCCCCC3)cc2Cl)c1 |  | 38.7 µM (active)
O=C(O)C[C@H](O)C[C@H](O)/C=C/c1c(C2CC2)nc2ccccc2c1-c1ccc(F)cc1 | -11.6% (inactive) | 
O=C1CCC(c2ccc(-n3ccnc3)cc2)=NN1 | 2.95% (inactive) | 
O=C1c2c(O)cccc2[C@H]([C@@H]2O[C@H](CO)[C@@H](O)[C@H](O)[C@H]2O)c2cc(CO)cc(O)c21 |  | inactive
CC(C)(COP(=O)(O)OP(=O)(O)OC[C@H]1O[C@@H](n2cnc3c(N)ncnc32)[C@H](O)[C@@H]1OP(=O)(O)O)C(O)C(=O)NCCC(=O)NCCS (stereo not given in full) | -17.2% (inactive) | 
Cc1ccc(Cl)c(N)c1Cl | -7.5% (inactive) | 

Compound | activity change, negative = cytotoxicity | Potency
CCOc1cc(CC(=O)N[C@@H](CC(C)C)c2ccccc2N2CCCCC2)ccc1C(=O)O | -0.804% [at 27 µM] (inactive) | 
CC[C@H]1OC(=O)[C@H](C)C(=O)[C@H](C)[C@@H](O[C@@H]2O[C@H](C)C[C@H](N(C)C)[C@H]2O)[C@](C)(OC)C[C@@H](C)C(=O)[C@H](C)[C@H]2N(CCCCn3cnc(-c4cccnc4)c3)C(=O)O[C@]12C |  | inactive
C=C1C(CCl)(CCl)C2(Cl)C(Cl)C(Cl)C1(Cl)C2(Cl)Cl (stereo not given) |  | inactive and 54.3 µM (active)
CC(C)(Oc1ccc(C2CCCc3ccccc32)cc1)C(=O)O (stereo not given) | 0.713% (inactive) | 
C=C1[C@@H]2CC[C@@H](C2)C1(C)C | -0.641% (inactive) | 
NC(=O)[C@@H]1CCCN1C(=O)[C@H](Cc1cnc[nH]1)NC(=O)[C@@H]1CCC(=O)N1 | -0.282% (inactive) | 
C/C(=C\C(=O)OCCCCCCCCC(=O)O)C[C@@H]1OC[C@H](C[C@@H]2O[C@H]2[C@@H](C)[C@H](C)O)[C@@H](O)[C@H]1O | -2.63% (inactive) | 
C=C(Nc1ccc(OCC)cc1)Nc1ccc(OCC)cc1 |  | inactive
NC(=O)CC[C@@H]1NC(=O)[C@H](Cc2ccccc2)NC(=O)[C@H](Cc2ccc(O)cc2)NC(=O)[C@@H](N)CSSC[C@@H](C(=O)N2CCC[C@H]2C(=O)N[C@@H](CCCN=C(N)N)C(=O)NCC(N)=O)NC(=O)[C@H](CC(N)=O)NC1=O |  | inactive
CC(=O)O[C@H]1C[C@@H]2CC[C@@H]3[C@H](CC[C@@]4(C)[C@H]3C[C@H]([N+]3(C)CCCCC3)[C@@H]4OC(C)=O)[C@@]2(C)C[C@@H]1[N+]1(C)CCCCC1 | 3.26% (inactive) | 
CCOC(=O)COc1ccc2c(=O)cc(-c3ccccc3)oc2c1 |  | inactive
CCC(C)(C)c1ccc(CC(C)CN2C[C@@H](C)O[C@@H](C)C2)cc1 (stereo not given in full) | -28.7% (inactive) | 
CCCCCCCCCC[N+](C)(CCCCCCCCCC)CCC[Si](OC)(OC)OC |  | 43.6 µM (active)
Cc1onc(-c2c(F)cccc2Cl)c1C(=O)N[C@@H]1C(=O)N2[C@@H]1SC(C)(C)[C@@H]2C(=O)O |  | inactive
CC[C@@H](C)[C@H](N)C(=O)O | -6.57% (inactive) | 
NCCO/C=C/[C@H](N)C(=O)O | 6.84% (inactive) | 
CO/N=C(\C(=O)N[C@@H]1C(=O)N2C(C(=O)[O-])=C(C[n+]3ccc(N)n3CCO)CS[C@H]12)c1csc(N)n1 | 8.15% (inactive) | 
CS(=O)(=O)c1ccc([C@@H](O)[C@@H](COC(=O)CN)NC(=O)C(Cl)Cl)cc1 | 1.22% (inactive) | 
CN1C(C(=O)Nc2ccccn2)C(=O)c2sc(Cl)cc2S1(=O)=O (stereo not given) | 10.3% (inactive) | 
O=C(Nc1ccccc1)c1cc(Cl)ccc1O |  | 11 µM (active)
